Screening results from PubChem.
Most compounds without a hit are left out; they make up all but 1.8% or so of the library.
LYPLA2 counter – LYPLA2 inhibitors, primary screen, counter-screen for PME1 inhibitor project, biochemical, fluorescence polarization, FP-Rh probe ABPP; recombinant LYPLA2; inhibition, % at 5.9 µM; 320,000 tested, 0.38% active;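 active = inhibition above the screen-wide mean plus 3 SD, limit set per campaign, cut at about 26% in these data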;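 note: 0% = LYPLA2 with DMSO and 100% = wells lacking LYPLA2 enzyme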
Fam108B inh – mouse Fam108B serine hydrolase inhibitors, primary screen, counter-screen for RBBP9 inhibitor project, biochemical, fluorescence polarization; 300,000 tested, 0.33% active; recombinant Fam108B, FP-Rh probe fluorescence polarization; inhibition, % at 9.51 µM; AID 1947, 2009;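 active = inhibition above the screen mean inhibition plus 3 SD, computed separately per campaign, cut at about 18% in these data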;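 note: inhibitors lower polarization as less probe binds the enzyme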
GSTO1 counter – inhibitors of recombinant GSTO1, primary screen, counter-screen for RBBP9 inhibitor project, biochemical, fluorescence polarization; 300,000 tested, 1.1% active; AID 1974, 2009; activity-based probe fluorescence polarization; Glutathione S-transferase omega-1 (Homo sapiens), P78417; inhibition, % at 5.96 µM;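 active = inhibition above the campaign mean inhibition plus 3 SD, cut at about 35% in these data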;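 note: 0% = GSTO1-1 with DMSO and 100% = wells lacking GSTO1-1 enzyme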
PME-1 primary – PME-1 inhibitors via competitive probe labeling, primary screen, biochemical, fluorescence polarization, FP-Rh probe, HTS; Protein phosphatase methylesterase 1 (Homo sapiens), Q9Y570; recombinant PME-1; inhibition, % at 5.9 µM; 320,000 tested, 0.53% active; AID 2130, 2009;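 active = inhibition above the campaign mean of all compounds plus 3 SD, cut at about 26% in these data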;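 note: competitive labeling of PME-1 active site by serine hydrolase directed probe; 0% = PME-1 with DMSO and 100% = wells lacking PME-1 enzyme; inhibitors block probe labeling so polarization falls and inhibition rises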
PAD4 FP inh – human PAD4 inhibitors, primary screen, biochemical, fluorescence polarization, 1536-well format | 330,000 tested, 0.41% active | Protein-arginine deiminase type-4 (Homo sapiens), Q9UM07 | inhibition, % at 6.36 µM | AID 485272, 2010 | recombinant PAD4, RCA probe fluorescence polarization;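 active = percent inhibition above a cutoff equal to the mean of all tested compounds plus 3 SD, cut at about 15% in these data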;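 note: 0% = PAD4 with RCA probe and DMSO and 100% = probe without PAD4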
LYPLA1 inh – LYPLA1 inhibitors, primary screen, counter-screen for PME1 inhibitor project, biochemical, fluorescence polarization, FP-Rh probe ABPP; Acyl-protein thioesterase 1 (Homo sapiens), O75608; 320,000 tested, 0.16% active; recombinant LYPLA1; AID 2174, 2009; inhibition, % at 5.9 µM;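 active = inhibition above the mean of all tested compounds plus 3 SD, set per campaign, cut at about 14% in these data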;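 note: inhibitors block serine hydrolase probe labeling of LYPLA1 so polarization falls; 0% = enzyme with DMSO and 100% = wells lacking LYPLA1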
Active calls of the source: *; ! = not confirmed by another sample.

Screening CCOC(=O)c1c(Nc2ccccc2)sc(/C=C2\C=Nc3ccccc32)c1O returned LYPLA2 counter 3.0, Fam108B inh 5.1, GSTO1 counter 0.2, PME-1 primary 8.8, PAD4 FP inh 0.6 and LYPLA1 inh 0.3.
For Cc1ccc(C)c(Cn2c3ccccc3c3cnn(CC(=O)NCCCN4CCOCC4)c(=O)c32)c1 the results were LYPLA2 counter 3.1, Fam108B inh 2.9, GSTO1 counter 6.0, PME-1 primary 1.5, PAD4 FP inh 2.5 and LYPLA1 inh -1.4.
NS(=O)(=O)c1ccc2c(c1)C1C=CCC1C(C1CC=CCC1)N2 (stereo unspecified) was read as LYPLA2 counter 0.4, Fam108B inh 14.5, GSTO1 counter 36.5*, PME-1 primary 18.1, PAD4 FP inh -7.2 and LYPLA1 inh -10.3.
Screening Cc1ccc2c(c1)C1C=CCC1C(C(=O)O)N2 (stereo unspecified) returned LYPLA2 counter 4.9, Fam108B inh 46.3*, GSTO1 counter 54.4*, PME-1 primary 13.9, PAD4 FP inh 6.8 and LYPLA1 inh -8.0.
CCCc1cc(=O)[nH]c(SCC(=O)Nc2cccc(S(=O)(=O)N3CCOCC3)c2)n1 was read as LYPLA2 counter 8.1, PME-1 primary -1.6, PAD4 FP inh -1.3 and LYPLA1 inh 1.0.
`O=C1c2ccccc2C(=O)c2c(O)c(O)cc(O)c21` gave PAD4 FP inh 95.5*.
`CCOc1ccc(C=Nc2cccc3ncccc23)cc1` gave LYPLA2 counter 2.5, Fam108B inh 0.4, GSTO1 counter 2.3, PME-1 primary 0.0, PAD4 FP inh -4.7 and LYPLA1 inh 0.8.
Screening Cc1ncc(CO)c(/C=N/NC(=S)Nc2cccc(Cl)c2)c1O returned LYPLA2 counter 4.9, Fam108B inh 5.7, GSTO1 counter 3.8, PME-1 primary 14.1, PAD4 FP inh -0.8 and LYPLA1 inh -7.3.
Screening FC(F)(F)c1cnc(Nc2ccc(N3CCOCC3)cc2)c(Cl)c1 returned LYPLA2 counter 7.0, Fam108B inh 7.2, GSTO1 counter 6.5, PME-1 primary -9.9, PAD4 FP inh -7.3 and LYPLA1 inh -3.8.
Screening CCc1ccc(OC)c(S(=O)(=O)Nc2ccc(Cc3ccncc3)cc2)c1 returned LYPLA2 counter 4.3, Fam108B inh 1.9, GSTO1 counter 4.0, PME-1 primary 27.0*, PAD4 FP inh -2.1 and LYPLA1 inh 1.2.
CN(C)S(=O)(=O)c1cccc(NC(=O)c2cc([N+](=O)[O-])ccc2N2CCCCC2)c1 was read as LYPLA2 counter 0.4, PME-1 primary 45.7*, PAD4 FP inh 2.7 and LYPLA1 inh -4.2.
Screening O=c1cc(-c2ccccc2Cl)oc2c(NS(=O)(=O)c3cc(Cl)cc(Cl)c3O)ccc(O)c12 returned LYPLA2 counter -23.6, Fam108B inh 7.1, GSTO1 counter 1.6, PME-1 primary 56.6*, PAD4 FP inh -15.7 and LYPLA1 inh -14.1.
For C=CCOc1nc2c(c(=O)n(C)c(=O)n2C)n1Cc1c(Cl)cccc1Cl the results were LYPLA2 counter 0.6, Fam108B inh 0.9, GSTO1 counter 7.6, PME-1 primary 2.7, PAD4 FP inh 0.8 and LYPLA1 inh -0.2.
`COc1ccc2c3c(cccc13)OC2=O` gave LYPLA2 counter 11.3, Fam108B inh 0.9, GSTO1 counter 5.9, PME-1 primary -2.8, PAD4 FP inh 0.5 and LYPLA1 inh 0.4.
O=C(NCCCN1CCCC1=O)c1cccc(S(=O)(=O)N2CCN(c3ccccc3)CC2)c1 was read as LYPLA2 counter 4.3, Fam108B inh 0.1, GSTO1 counter -0.8, PME-1 primary 1.0, PAD4 FP inh -3.7 and LYPLA1 inh 1.2.
Screening Cc1ccc(S(=O)(=O)NC(=O)NN2CC3CCCC3C2)cc1 (stereo unspecified) returned LYPLA2 counter -1.0, Fam108B inh -3.2, GSTO1 counter -0.5, PME-1 primary -7.8, PAD4 FP inh -1.6 and LYPLA1 inh -4.2.
